Compound activity deposited in PubChem BioAssay by National Center for Advancing Translational Sciences (NCATS).
The list is not random: actives were taken first. Their share in the collection is about 1.1%.
VACV Venus inh: inhibitors of vaccinia virus (Venus reporter) | 330,000 tested, 0.46% active | Potency, µM (series often up to 36.5 µM), inactives show at the top dose activity change, negative = inhibition, usual class: inhibitors | Vaccinia virus Venus reporter expression, fluorescence; calls by dose curve; tested in A549 cells; note: nearly all actives have a fitted effect of over 30% in size
AmpC inh detg: AmpC beta-lactamase inhibition with detergent present; P00811; AmpC hydrolysis of nitrocefin, absorbance 480 nm, 0.01% Triton; Potency, µM (highest dose often 114 µM), for inactives: top-dose activity change, negative = inhibition, actives largely listed as inhibitors; 370,000 tested, 0.041% active;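 note: 0% = no-compound wells and -100% = no-enzyme wells; nearly all actives have a fitted effect of over 25% in size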
Target sequence (P00811 whole entry, looked up): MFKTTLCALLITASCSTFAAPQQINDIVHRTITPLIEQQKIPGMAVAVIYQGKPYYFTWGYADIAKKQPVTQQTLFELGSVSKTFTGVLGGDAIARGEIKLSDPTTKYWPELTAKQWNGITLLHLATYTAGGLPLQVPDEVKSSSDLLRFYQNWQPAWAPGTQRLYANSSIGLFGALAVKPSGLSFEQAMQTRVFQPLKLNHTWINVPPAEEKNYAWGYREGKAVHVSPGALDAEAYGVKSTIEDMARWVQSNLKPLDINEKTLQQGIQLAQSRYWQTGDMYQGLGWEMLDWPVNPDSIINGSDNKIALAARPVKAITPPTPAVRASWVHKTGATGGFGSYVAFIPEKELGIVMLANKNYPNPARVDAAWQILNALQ
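20 mM phosphate pH 7.0 + 0.01% (detergent screen) or 0.0001% Triton X-100; 5.3 nM AmpC reagent; cpd preinc 15 min RT; nitrocefin (800 uM stock) to start; A480 q20 s × 4 min; Activity was normalised to no-enzyme and no-compound control wells.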
AmpC no deterg: AmpC beta-lactamase inhibition without detergent; AmpC nitrocefin hydrolysis, absorbance 480 nm, 0.0001% Triton; P00811; Potency, µM (top dose mostly 57.1 µM), for the others: at the highest dose activity change, negative = inhibition, hits mostly inhibitors; 330,000 tested, 0.52% active;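 note: plate controls were no compound for no effect and no enzyme for full effect; nearly all actives have a fitted effect of over 20% in size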
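AmpC (5.3 nM in the dispensed reagent) in 20 mM phosphate pH 7.0 with 0.01% (detergent screen) or 0.0001% Triton X-100 was preincubated with compounds for 15 min at room temperature. Nitrocefin was then added from an 800 uM solution, and hydrolysis was followed at 480 nm.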
Vaccinia mCherry: vaccinia inhibition (mCherry reporter); Vaccinia virus mCherry reporter infection, fluorescence; Potency, µM (top dose mostly 36.5 µM), for the others: at the highest dose activity change, negative = inhibition, hits mostly inhibitors; 310,000 tested, 0.63% active; calls by dose curve; tested in A549 cells; note: nearly all actives have a fitted effect of over 35% in size
* = called active by the depositor; i = inactive; ? = inconclusive; . = no result given; ! = not confirmed by another sample. Unless noted, calls come from the whole dose curve; as a rule, active = well fitted curve in the direction sought with a large enough effect; inconclusive = small, poorly fitted or top-dose-only effect, or another doubt; inactive = no such curve, though single readings can be large; an effect the other way counts as inactive or inconclusive. Unless noted, % is set by controls: 0 for no effect and ±100 for the full control effect; potency is the fitted concentration of half-maximal effect.

SMILES	VACV Venus inh	AmpC inh detg	AmpC no deterg	Vaccinia mCherry
COc1ccccc1C1CN(Cc2cccc(C)n2)Cc2ccccc2O1 (stereo unspecified)	-7%	.	.	-19%
COc1ccc(CN2CCOc3c(cc(-c4cccc(OC)n4)cc3OC)C2)c(O)c1	0%	.	.	i
CCC(=O)Nc1nc(C)c(-c2csc(Nc3cccc(O)c3)n2)s1	.	?	16µM*	.
Cn1cnc([N+](=O)[O-])c1Sc1nc(N)nc2c1ncn2C1CC(O)C(CO)O1 (stereo unspecified)	?	.	.	6.3µM*
CCCC(=O)Nc1cccc(Oc2ccc3c(c2)C(=O)NC3=O)c1	.	-18%	-13%	.
O=C(CCCOc1ccc(Cl)cc1Cl)N/N=C/c1ccccc1O	?	-11%	-15%	7.1µM*
Clc1ccc(/C=C/c2ccnc3ccccc23)c(Cl)c1	?	.	.	-14%
Cc1cc(C(=O)Nc2ccccc2-c2nc(CNC(=O)C3COc4ccccc4O3)c(C)o2)c(C)o1 (stereo unspecified)	17%	.	.	-1%
COc1cccc(-c2cc3c(c(OC)c2)OCCN(Cc2cccn2-c2ccccn2)C3)c1	-1%	.	.	-16%
O=C(NCCn1cc(SCC(=O)N2CCOCC2)c2ccccc21)c1ccccc1	-4%	-11%	0%	i
CC(=NNC(=O)c1ccncc1)c1ccc2ccccc2c1O	33%	.	.	?
COC(=O)c1c[nH]c2c1-c1cc(C(=O)OCc3ccccc3)n(S(=O)(=O)c3ccc(C)cc3)c1C(=O)C2=O	2.2µM*	.	.	?
COc1ccc2cc(-c3cc(C(=O)O)c4ccccc4n3)ccc2c1	4%	8%	-2%	10µM*
NC(=S)N/N=C/c1ccc(-n2nncc2-c2ccc(Cl)cc2)cc1	1.1µM*	-5%	-55%	0.79µM*
C=CCC[C@H](Cc1ccc(F)cc1)C(=O)OC[C@@H](NC(=O)[C@@H](CC=C)CC(=O)N[C@@H](CO)Cc1ccccc1)C(C)(C)C	10µM*	.	74%	?
Cc1ccccc1NC(=O)c1cc2ccccn2n1	.	1%	-17%	.
CCOc1ccc(-c2oc3cc(Cl)ccc3c(=O)c2O)cc1OC	-24%	5%	.	28µM*
CC(C)CN(C(=O)COC(=O)c1ccc(Br)cc1)c1c(N)n(Cc2ccccc2)c(=O)[nH]c1=O	13µM*	?	-18%	?
C=CCN1c2ccc(Br)cc2C(=O)CS1(=O)=O	-8%	-1%	4µM*	-1%
CS(=O)(=O)n1nc(-c2ccc(Cl)cc2)nc1N	-10%	4%	-9%	i
O=C(Nc1cccc(C(F)(F)F)c1)Nc1ccc(N2CCCC2)c(S(=O)(=O)Nc2ccccc2Cl)c1	11µM*	-13%	-53%	11µM*
O=C1N[C@@H](Cc2ccccc2)COC(=O)[C@@H](Cc2ccc(F)cc2)CC/C=C/C[C@@H]1CC(=O)N(CCO)Cc1ccccc1	?	.	201%	10µM*
Cc1ccc2nc(/C(C#N)=C/c3ccc(-c4cccc([N+](=O)[O-])c4)o3)[nH]c2c1	-16%	-11%	11µM*	0%
COc1cc(NC(=O)C2CCC(CNc3c(N4CCC(C)CC4)c(=O)c3=O)CC2)cc(OC)c1 (stereo unspecified)	?	?	-28%	-13%
NC1(c2ccc(-c3nc4ccn5c(=O)[nH]nc5c4cc3-c3ccccc3)cc2)CCC1	10µM*	.	.	7.9µM*
SMILES	VACV Venus inh	AmpC inh detg	AmpC no deterg	Vaccinia mCherry
COc1ccc(C(=O)c2c(C(F)(F)F)oc3c2C(=O)c2ccccc2C3=O)cc1OC	5.6µM*	0%	33%	.
CC1CCc2nn(CC(=O)Nc3c(F)cc(F)cc3Br)cc2C1 (stereo unspecified)	-5%	?	-9%	-9%
CCn1c(C(=O)NCc2ccc(F)cc2)cc2oc3ccccc3c21	10%	19%	.	-16%
Cc1cc(C(=O)NCc2nnc3n2CCN(Cc2ccc(F)cc2F)CC3)c(C)o1	1%	.	.	-2%
Cc1ncc2c(c1CNC(=O)/C=C/c1cccs1)CCN(C(=O)c1c(C)noc1C)C2	8%	.	.	-14%
CCCN1CNc2c(c(=O)[nH]c(=S)n2CCc2cccc(OC)c2OC)C1	-7%	.	.	-13%
CC1CCc2nn(CC(=O)NC3CCCC(C)C3C)cc2C1 (stereo unspecified)	-10%	-8%	1µM*	-7%
C=Cc1ccc(Cn2c(C(=O)O)c(CNCc3ccccc3)c3ccc(C)cc32)cc1	13µM*	-2%	.	?
O=C(COc1cccc2cccnc12)N/N=C/c1ccccc1O	-27%	-2%	-17%	2.5µM*
COC(=O)C1C(=O)c2c([nH]c(C(=O)OCC3CCCO3)c2C)CC1C (stereo unspecified)	-9%	?	10µM*	-5%
CC1=C(N2CC2)C(=O)C(CO)=C(N2CC2)C1=O	0.35µM*	.	.	0.35µM*
Cc1ccc(-c2nc(-c3cc4cc(Cl)ccc4oc3=O)sc2C)cc1	10%	.	.	-14%
CN(C)c1ccc(/C=C/c2cccc3cc4ccccc4nc23)cc1	16µM*	.	.	11µM*
O=C(CCc1nc2ccccc2c(=O)[nH]1)N1CCN(S(=O)(=O)c2ccccc2Br)CC1	10µM*	-10%	-9%	?
Cc1sc2nc(CSc3ccccc3)nc(N3CCC(C(N)=O)CC3)c2c1C	.	-2%	80%	.
O=C(N[C@@H](Cc1ccccc1)C(=O)N[C@@H](Cc1ccccc1)C(=O)O)OCc1ccccc1	1%	-14%	-22%	-23%
Cc1nnc(N/N=C/c2ccccc2F)n1N	.	-7%	14%	.
CCCCNC(=S)N=Nc1c(O)n(Cc2ccccc2)c2ccccc12	-23%	-6%	-24%	-1%
Cc1ccc(-c2cn(S(=O)(=O)c3cccc4nsnc34)nc2N)cc1	-28%	-1%	.	.
Cc1sc2ccccc2[n+]1CCc1ccccc1	-7%	.	.	-15%
Cc1ccc2[nH]c(C(=O)N/N=C/c3ccccc3O)c(C)c2c1	?	0%	-41%	3.5µM*
COc1ccc(/C=N/OCC(=O)N=Nc2c(O)[nH]c3ccc(Br)cc23)cc1	-1%	?	1µM*	-3%
Cc1cc(C)n(CC(C)O)c(=O)c1C#N (stereo unspecified)	-3%	0%	0.32µM*	-2%
COc1cccc(CCNc2ncnc3sc(C(=O)N4CCOCC4)c(C)c23)c1	-15%	.	.	i
CCOc1ccc(CNC(=O)c2cc3oc4ccccc4c3n2C)cc1	7%	4%	-28%	10µM*!
